Several values for one entry are separate records, joined by “and”; a condition that tells them apart may be missing. Equal entries are not always repeated. Results filed as inconclusive are left out. Activity calls are given as the source filed them. Unless noted, calls follow the shape of the dose curve; as a rule, active = well fitted curve in the direction sought with a large enough effect; inconclusive = small, poorly fitted or top-dose-only effect, or another doubt; inactive = no such curve, though single readings can be large; an effect the other way counts as inactive or inconclusive.
Legend:
[1] = target: alpha-glucosidase (Oryza sativa, rice) (UniProt Q653V4); experiment: Counterscreen for Glucocerebrosidase Inhibitors: qHTS Assay for Rice alpha-Glucosidase at pH 5.0 (AID 997); conditions: rice alpha-glucosidase enzyme activity; series mostly up to 76.9 µM;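 also: 0% = full activity with enzyme and -100% = basal without enzyme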
Method in brief: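 Endpoint fluorogenic assay at pH 5.0: compounds (0.7 nM to 77 uM) titrated against 4 nM rice enzyme and 400 uM 4-MU-alpha-glucoside for 20 min at room temperature; NaOH/glycine stop, read ex 365/em 440 nm, Hill-fitted AC50.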

[2] = target: Alpha-galactosidase (Coffea arabica) (UniProt Q42656); experiment: Counterscreen for Glucocerebrosidase Inhibitors: qHTS Assay for Coffee Bean alpha-Galactosidase at pH 5.9 (AID 998); conditions: coffee bean alpha-galactosidase enzyme assay; series mostly up to 76.9 µM;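 also: plate controls were uninhibited enzyme for no effect and no-enzyme basal signal for full effect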
Alpha-galactosidase (Coffea arabica), sequence (Q42656 whole entry, looked up): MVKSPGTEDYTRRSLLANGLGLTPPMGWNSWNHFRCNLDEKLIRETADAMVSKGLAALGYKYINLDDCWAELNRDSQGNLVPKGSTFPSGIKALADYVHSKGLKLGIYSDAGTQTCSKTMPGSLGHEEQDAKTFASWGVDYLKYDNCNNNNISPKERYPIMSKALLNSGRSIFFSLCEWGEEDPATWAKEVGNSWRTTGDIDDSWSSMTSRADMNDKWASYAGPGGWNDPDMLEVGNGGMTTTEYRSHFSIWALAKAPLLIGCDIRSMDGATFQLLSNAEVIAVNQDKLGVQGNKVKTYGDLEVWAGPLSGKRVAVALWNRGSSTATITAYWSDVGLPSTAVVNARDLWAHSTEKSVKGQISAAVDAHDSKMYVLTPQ
Method in brief: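 In 50 mM citric acid pH 5.9 with 0.005% Tween-20, coffee bean enzyme hydrolyses 80 uM 4-MU alpha-D-galactopyranoside over 20 min at RT. Activity is normalized to controls; AC50 comes from Hill-modelled concentration-response data.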

[3] = qHTS Assay for Lipid Storage Modulators (AID 1519; calls by dose curve; as to activity change, negative = inhibition: % is scaled to controls: 0 for no effect and ±100 for the full control effect); conditions: Drosophila S3 cells, BODIPY lipid droplet/cell ratio, laser cytometry, cells loaded with oleic acid
Method in brief: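 Cells seeded at 5,000 per well were treated with compounds over a concentration series and loaded with oleic acid (400 uM, as added). Lipid droplet fluorescence (488 nm excitation, 500-530 nm channel) was read by laser-scanning cytometry and normalized to 20 uM Triacsin C.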

[4] = target: DNA repair nuclease/redox regulator APEX1 (Homo sapiens) (UniProt P27695); experiment: qHTS Validation Assay for Inhibitors of the Human Apurinic/apyrimidinic Endonuclease 1 (APE1) (AID 1705;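 also: TAMRA fluorescence gain over two minutes as APE1 cuts a quenched THF abasic duplex; % is scaled to controls: 0 for no effect and ±100 for the full control effect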); conditions: purified APE1 endonuclease activity, fluorescence, titration; series mostly up to 57.1 µM
DNA repair nuclease/redox regulator APEX1 (Homo sapiens), sequence (P27695 whole entry, looked up): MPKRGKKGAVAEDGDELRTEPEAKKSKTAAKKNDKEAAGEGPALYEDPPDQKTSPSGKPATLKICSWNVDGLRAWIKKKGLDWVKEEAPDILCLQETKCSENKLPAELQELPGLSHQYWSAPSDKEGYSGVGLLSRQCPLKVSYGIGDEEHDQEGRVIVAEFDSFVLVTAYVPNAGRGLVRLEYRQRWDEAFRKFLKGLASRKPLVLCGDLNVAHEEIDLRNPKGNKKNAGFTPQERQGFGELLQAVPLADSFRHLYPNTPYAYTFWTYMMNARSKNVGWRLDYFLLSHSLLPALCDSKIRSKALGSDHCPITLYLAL
Method in brief: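 Fluorogenic double-stranded THF abasic-site substrate (5'-TAMRA/3'-BHQ-2), 50 nM final. Enzyme preincubated with compound 15 min at room temperature, then substrate added. Kinetic fluorescence (ex 525/em 598 nm) read three times at 60 s intervals; activity taken as third-minus-first read difference.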

[5] = Counterscreen for APE1 Inhibitors: Fluorescent Dye Displacement Validation Assay (AID 1707); conditions: fluorescent dye displacement from DNA; series mostly up to 57.1 µM;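 also: plate controls were ThO with dsDNA and no compound for no effect and ThO without dsDNA for full effect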
Method in brief: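 Endpoint fluorescence read at 480 nm excitation / 540 nm emission; DNA-binding compounds lower signal by displacing 250 nM Thiazole Orange from 50 nM dsDNA containing a tetrahydrofuran abasic site, Tris-HCl pH7.5 buffer with NaCl and MgCl2.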

[6] = target: Endonuclease 4 (Escherichia coli (strain K12)) (UniProt P0A6C1); experiment: Counterscreen for APE1 Inhibitors: qHTS Validation Assay for Inhibitors of Endonuclease IV (AID 1708); also: % is scaled to controls: 0 for no effect and ±100 for the full control effect; conditions: E. coli endonuclease IV, DNA cleavage fluorescence; series mostly up to 57.1 µM
Method in brief: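 Enzyme (2 nM) + compound, 15 min RT; add 50 nM TAMRA/BHQ-2 THF-site dsDNA; kinetic read ex525/em598, 3 reads/60 s; activity = read 3 − read 1. Buffer Tris pH 7.5, 50 mM NaCl, 2 mM MgCl2, DTT, Tween-20.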

[7] = qHTS for differential inhibitors of proliferation of Plasmodium falciparum line 7G8 (AID 1815); conditions: Plasmodium falciparum 7G8 proliferation inhibition; series mostly up to 28.7 µM;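 also: parasite growth measured after three days of incubation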; also: potency is read from the fitted curve at half-maximal effect;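 as to activity change, negative = inhibition: plate controls were vehicle wells for no effect and reference inhibitor wells for full effect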
[8] = qHTS for differential inhibitors of proliferation of Plasmodium falciparum line GB4 (AID 1816); conditions: Potency: Plasmodium falciparum GB4 proliferation inhibition; series mostly up to 28.7 µM;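 also: parasite growth measured after 72 h incubation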; also: potency is read from the fitted curve at half-maximal effect;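 as to activity change, negative = inhibition: 0% = vehicle DMSO and -100% = reference inhibitor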
[9] = qHTS for differential inhibitors of proliferation of Plasmodium falciparum line 3D7 (AID 1876);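 also: parasite growth measured after three days of culture; 0% = vehicle wells and -100% = reference inhibitor wells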; conditions: P. falciparum 3D7 proliferation inhibition; series mostly up to 28.7 µM
[10] = qHTS for differential inhibitors of proliferation of Plasmodium falciparum line D10 (AID 1877); conditions: series mostly up to 28.7 µM;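 also: parasites grown with compound for 72 h before DNA staining; plate controls were vehicle wells for no effect and reference inhibitor wells for full effect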
[11] = qHTS for differential inhibitors of proliferation of Plasmodium falciparum line Dd2 (AID 1882); conditions: Potency: Plasmodium falciparum Dd2 proliferation inhibition; series mostly up to 28.7 µM; also: nearly all actives have a fitted effect of over 65% in size; also: potency is read from the fitted curve at half-maximal effect;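 as to activity change, negative = inhibition: plate controls were DMSO vehicle for no effect and 0.29 µM artemisinin for full effect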
Method in brief: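 SYBR Green DNA fluorescence (ex 485, em 535 nm) after overnight lysis quantifies parasite growth; compound exposure lasted 72 h at 37 C on infected red cells at 2.5% hematocrit, 0.3% parasitemia (final). Artemisinin 0.29 uM and vehicle wells define normalization.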

[12] = qHTS for differential inhibitors of proliferation of Plasmodium falciparum line W2 (AID 1883); conditions: Potency: Plasmodium falciparum W2 proliferation inhibition; series mostly up to 28.7 µM;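 also: parasites grown with compound for 72 h before lysis and staining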; also: potency is read from the fitted curve at half-maximal effect;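 as to activity change, negative = inhibition: 0% = vehicle wells and -100% = control inhibitor wells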
[13] = qHTS for differential inhibitors of proliferation of Plasmodium falciparum line HB3 (AID 1886); conditions: Potency: Plasmodium falciparum HB3 proliferation inhibition; series mostly up to 28.7 µM;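 also: parasites grown with compound for 72 h before SYBR Green readout; plate controls were vehicle for no effect and reference inhibitor for full effect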
[14] = target: Ferritin light chain (Equus caballus) (UniProt P02791); experiment: qHTS Validation Assay for Identification of Novel General Anesthetics (AID 2323); conditions: horse apoferritin, anesthetic-site fluorescent probe displacement; series mostly up to 76.9 µM; also: % is scaled to controls: 0 for no effect and ±100 for the full control effect
Ferritin light chain (Equus caballus), sequence (P02791 2-175 limits assumed): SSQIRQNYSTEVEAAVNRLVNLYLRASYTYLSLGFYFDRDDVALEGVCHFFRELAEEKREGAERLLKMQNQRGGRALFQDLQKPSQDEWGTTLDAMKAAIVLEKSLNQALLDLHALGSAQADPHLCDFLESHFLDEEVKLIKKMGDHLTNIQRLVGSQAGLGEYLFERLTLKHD
Method in brief: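 Horse-spleen apoferritin (10 uM) in PBS with 50% saturated 1-aminoanthracene; compounds pin-transferred, 10 min at room temperature. Fluorescence read at 380/535 nm, normalized to free 1-AMA and 1-AMA/apoferritin values; four-parameter Hill fit.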

[15] = Validation of Assay for Modulators of Lamin A Splicing (AID 1459; active = well fitted curve in the direction sought with a large enough effect in the signal ratio; the % refers to the signal ratio;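 also: cells exposed to compound for two days before reading; 0% is about no effect; ratio rise marks activators and ratio drop marks inhibitors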); conditions: Lamin A splicing dual RFP/GFP fluorescence reporter; series mostly up to 9.22 µM
Method in brief: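 S3 HeLa stably expressing lamin A-EGFP splicing minigene and DsRed2, 600 cells/well in Opti-MEM with 2% FBS, treated 48 h at 37C; laser-scanning cytometry gives GFP/RFP total intensity ratio; ancitabine positive control, 0.5% DMSO vehicle.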

[16] = qHTS Assay for Modulators of Human Peripheral Myelin Protein 22 (PMP22) Expression/Activity (AID 1967; active = well fitted curve in the direction sought with a large enough effect in the signal ratio; the % refers to the signal ratio;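 also: 0% = untreated cells and 100% end not stated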); conditions: Cell-based PMP22 reporter, dual-color luciferase ratio, mouse Pmp22 promoter in mouse Schwann cells; series mostly up to 115 µM
Method in brief: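 Mouse MSC80 Schwann cells carrying Pmp22 promoter–green click beetle luciferase plus EF-alpha–red luciferase control, dosed 24 h at 37 °C. Dual-filter luminescence, overlap-corrected; %Activity from green/red ratio normalised to untreated cells, concentration-response curves fitted.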

[17] = measured here: cell count channel max response
[18] = measured here: lipid channel max response

Nc1ccncc1
inactive: outcome [1] | outcome [2] | activity change, negative = inhibition ([3]; at 57.5 µM (top of the series)) -5.36% and 3.03% | outcome [4] | Potency [5] | outcome [6] | Potency [7] | Potency [8] | Potency [9] | Potency [10] | Potency [11] | Potency [12] | Potency [13] | outcome [14]
-10.8% and 8.53%: max response [3, 18]
-7.26% and -3.5%: max response [3, 17]

C=C(C)[C@H]1Cc2c(ccc3c2O[C@@H]2COc4cc(OC)c(OC)cc4[C@@H]2C3=O)O1
active: Potency [7] 11.2 µM | Potency [8] 12.6 µM | Potency [12] 8.91 µM
inactive: outcome [4] | Potency [5] | outcome [6] | Potency [11]

NN=C(N)N
inactive: outcome [1] | outcome [2] | outcome [4] | Potency [5] | outcome [6] | Potency [7] | Potency [8] | Potency [9] | Potency [10] | Potency [11] | Potency [12] | Potency [13] | outcome [14]

Clc1cccc(N2CCNCC2)c1
inactive: outcome [1] | outcome [2] | outcome [4] | Potency [5] | outcome [6] | Potency [9] | Potency [10] | Potency [13] | outcome [14]
active: Potency [8] 12.6 µM | Potency [12] 6.31 µM

CC(CCc1ccccc1)NC(C)C(O)c1ccc(O)cc1 (stereo not given)
-1.34%: max response [3, 17]
active: Potency [7] 7.94 µM | Potency [8] 3.16 µM | Potency [11] 5.01 µM | Potency [12] 2.51 µM
0.25%: max response [3, 18]
inactive: activity change, negative = inhibition ([3]; at 57.5 µM (top of the series)) 1.71% | outcome [4] | Potency [5] | Potency [10] | outcome [14]

Cc1ncc(CNC(=O)N(CCCl)N=O)c(N)n1
9.89%: max response [3, 17]
18%: max response [3, 18]
inactive: outcome [1] | outcome [2] | activity change, negative = inhibition ([3]; at 57.5 µM (top of the series)) 4.94% | outcome [4] | Potency [5] | outcome [6] | Potency [7] | Potency [8] | Potency [9] | Potency [10] | Potency [11] | Potency [12] | Potency [13] | outcome [14]

CCn1cc(C(=O)O)c(=O)c2ccc(C)nc21
inactive: outcome [1] | outcome [2] | outcome [15] | activity change, negative = inhibition ([3]; at 25.7 µM (top of the series)) 1.82% | outcome [4] | Potency [5] | outcome [6] | outcome [16] | outcome [14]
0.0975%: max response [3, 17]
0.934%: max response [3, 18]

From PubChem BioAssay (NCATS)
